For 1 compound, residual activity results are on record in ChEMBL document CHEMBL2218924, “A broad activity screen in support of a chemogenomic map for kinase signalling research and drug discovery” (Biochem J, 2013).

For test [1], the target named is T1, Ephrin type-B receptor 1 (Homo sapiens) (UniProt P54762).
T1 sequence (whole entry): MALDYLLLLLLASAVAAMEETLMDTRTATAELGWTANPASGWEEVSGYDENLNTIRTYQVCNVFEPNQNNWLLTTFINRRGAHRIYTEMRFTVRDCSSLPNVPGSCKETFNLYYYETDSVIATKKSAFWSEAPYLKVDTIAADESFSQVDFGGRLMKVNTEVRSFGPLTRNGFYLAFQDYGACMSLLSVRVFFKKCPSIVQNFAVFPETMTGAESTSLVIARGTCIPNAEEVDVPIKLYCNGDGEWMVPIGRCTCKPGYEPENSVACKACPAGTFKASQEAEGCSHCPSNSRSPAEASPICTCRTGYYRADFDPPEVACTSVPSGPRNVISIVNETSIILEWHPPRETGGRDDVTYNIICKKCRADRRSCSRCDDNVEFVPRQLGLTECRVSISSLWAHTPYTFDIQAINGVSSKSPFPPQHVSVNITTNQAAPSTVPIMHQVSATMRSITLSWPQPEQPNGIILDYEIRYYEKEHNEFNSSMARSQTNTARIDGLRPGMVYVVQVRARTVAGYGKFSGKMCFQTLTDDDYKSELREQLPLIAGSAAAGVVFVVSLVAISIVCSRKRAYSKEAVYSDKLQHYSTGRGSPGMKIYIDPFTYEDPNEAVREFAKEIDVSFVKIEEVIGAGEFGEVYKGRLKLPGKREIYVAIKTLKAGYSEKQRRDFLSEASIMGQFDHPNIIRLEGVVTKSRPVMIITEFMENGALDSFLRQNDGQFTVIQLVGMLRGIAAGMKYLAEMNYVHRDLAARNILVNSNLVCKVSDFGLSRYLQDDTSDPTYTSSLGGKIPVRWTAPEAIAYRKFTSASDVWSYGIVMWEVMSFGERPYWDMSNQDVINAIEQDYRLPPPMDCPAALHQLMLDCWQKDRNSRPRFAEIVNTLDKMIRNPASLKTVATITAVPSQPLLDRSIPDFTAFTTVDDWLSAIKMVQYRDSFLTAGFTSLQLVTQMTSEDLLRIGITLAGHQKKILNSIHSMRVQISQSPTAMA
To be noted: at 10 µM.

The target of test [2] is T2, Ephrin type-B receptor 2 (Homo sapiens) (UniProt P29323).
T2 sequence (whole entry): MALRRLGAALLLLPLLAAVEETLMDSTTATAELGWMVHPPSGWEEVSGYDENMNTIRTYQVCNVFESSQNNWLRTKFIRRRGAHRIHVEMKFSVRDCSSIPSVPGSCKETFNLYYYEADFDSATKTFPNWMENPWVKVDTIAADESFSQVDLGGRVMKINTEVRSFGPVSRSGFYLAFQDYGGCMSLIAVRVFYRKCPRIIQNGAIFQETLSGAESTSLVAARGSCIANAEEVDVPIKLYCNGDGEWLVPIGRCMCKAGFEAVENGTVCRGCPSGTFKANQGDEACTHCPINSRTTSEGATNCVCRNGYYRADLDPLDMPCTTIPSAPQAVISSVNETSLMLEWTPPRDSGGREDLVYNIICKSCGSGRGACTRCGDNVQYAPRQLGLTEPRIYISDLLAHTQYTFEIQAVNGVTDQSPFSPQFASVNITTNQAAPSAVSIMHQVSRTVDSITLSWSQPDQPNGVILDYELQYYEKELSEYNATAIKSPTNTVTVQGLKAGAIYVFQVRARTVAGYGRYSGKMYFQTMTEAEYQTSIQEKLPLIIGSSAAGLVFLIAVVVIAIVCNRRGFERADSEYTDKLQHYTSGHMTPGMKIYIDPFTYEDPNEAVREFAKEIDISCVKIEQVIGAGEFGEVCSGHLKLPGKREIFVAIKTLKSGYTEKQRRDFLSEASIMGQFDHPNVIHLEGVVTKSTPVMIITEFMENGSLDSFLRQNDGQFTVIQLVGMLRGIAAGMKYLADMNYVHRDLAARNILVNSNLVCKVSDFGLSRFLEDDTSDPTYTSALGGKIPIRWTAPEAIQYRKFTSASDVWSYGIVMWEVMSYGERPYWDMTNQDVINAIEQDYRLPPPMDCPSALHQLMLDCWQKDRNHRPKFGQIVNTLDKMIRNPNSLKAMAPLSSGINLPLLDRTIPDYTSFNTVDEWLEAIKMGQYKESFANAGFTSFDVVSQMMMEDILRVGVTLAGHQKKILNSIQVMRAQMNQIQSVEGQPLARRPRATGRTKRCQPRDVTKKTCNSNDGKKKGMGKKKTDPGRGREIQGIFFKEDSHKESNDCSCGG
To be noted: at 1 µM.

Test [3] addresses T2, Ephrin type-B receptor 2 (Homo sapiens). To be noted: at 10 µM.
Test [4] concerns the target T3, Ephrin type-B receptor 3 (Homo sapiens) (UniProt P54753).
T3 sequence (whole entry): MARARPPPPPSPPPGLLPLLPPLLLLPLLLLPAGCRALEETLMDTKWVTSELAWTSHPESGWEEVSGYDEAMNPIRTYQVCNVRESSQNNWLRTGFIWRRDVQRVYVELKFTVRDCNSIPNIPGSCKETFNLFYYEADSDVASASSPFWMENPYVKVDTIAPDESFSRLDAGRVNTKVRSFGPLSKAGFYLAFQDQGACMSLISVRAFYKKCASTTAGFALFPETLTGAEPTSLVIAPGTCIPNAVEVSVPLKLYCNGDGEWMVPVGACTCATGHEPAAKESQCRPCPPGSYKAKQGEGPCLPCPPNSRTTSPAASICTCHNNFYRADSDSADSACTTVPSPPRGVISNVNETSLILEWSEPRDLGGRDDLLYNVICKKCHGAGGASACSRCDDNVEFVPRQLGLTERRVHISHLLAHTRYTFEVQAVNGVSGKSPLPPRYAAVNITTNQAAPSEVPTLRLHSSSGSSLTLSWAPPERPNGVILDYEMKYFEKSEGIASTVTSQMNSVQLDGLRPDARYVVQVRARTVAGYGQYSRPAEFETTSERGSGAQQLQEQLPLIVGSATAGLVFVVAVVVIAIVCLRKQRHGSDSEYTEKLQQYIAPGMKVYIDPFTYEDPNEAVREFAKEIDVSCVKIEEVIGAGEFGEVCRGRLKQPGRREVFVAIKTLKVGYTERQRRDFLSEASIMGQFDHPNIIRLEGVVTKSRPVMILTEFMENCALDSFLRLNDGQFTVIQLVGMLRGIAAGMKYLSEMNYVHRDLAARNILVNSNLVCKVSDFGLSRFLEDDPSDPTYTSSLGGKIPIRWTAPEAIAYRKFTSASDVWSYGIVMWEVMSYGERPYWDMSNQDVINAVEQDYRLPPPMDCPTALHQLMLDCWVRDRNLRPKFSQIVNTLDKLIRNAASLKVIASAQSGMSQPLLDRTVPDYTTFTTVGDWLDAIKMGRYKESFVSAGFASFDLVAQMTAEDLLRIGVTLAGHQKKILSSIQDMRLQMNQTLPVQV
To be noted: at 1 µM.

For test [5], the target named is T3, Ephrin type-B receptor 3 (Homo sapiens). To be noted: at 10 µM.
The target in test [6] is T4, Ephrin type-B receptor 4 (Homo sapiens) (UniProt P54760).
T4 sequence (whole entry): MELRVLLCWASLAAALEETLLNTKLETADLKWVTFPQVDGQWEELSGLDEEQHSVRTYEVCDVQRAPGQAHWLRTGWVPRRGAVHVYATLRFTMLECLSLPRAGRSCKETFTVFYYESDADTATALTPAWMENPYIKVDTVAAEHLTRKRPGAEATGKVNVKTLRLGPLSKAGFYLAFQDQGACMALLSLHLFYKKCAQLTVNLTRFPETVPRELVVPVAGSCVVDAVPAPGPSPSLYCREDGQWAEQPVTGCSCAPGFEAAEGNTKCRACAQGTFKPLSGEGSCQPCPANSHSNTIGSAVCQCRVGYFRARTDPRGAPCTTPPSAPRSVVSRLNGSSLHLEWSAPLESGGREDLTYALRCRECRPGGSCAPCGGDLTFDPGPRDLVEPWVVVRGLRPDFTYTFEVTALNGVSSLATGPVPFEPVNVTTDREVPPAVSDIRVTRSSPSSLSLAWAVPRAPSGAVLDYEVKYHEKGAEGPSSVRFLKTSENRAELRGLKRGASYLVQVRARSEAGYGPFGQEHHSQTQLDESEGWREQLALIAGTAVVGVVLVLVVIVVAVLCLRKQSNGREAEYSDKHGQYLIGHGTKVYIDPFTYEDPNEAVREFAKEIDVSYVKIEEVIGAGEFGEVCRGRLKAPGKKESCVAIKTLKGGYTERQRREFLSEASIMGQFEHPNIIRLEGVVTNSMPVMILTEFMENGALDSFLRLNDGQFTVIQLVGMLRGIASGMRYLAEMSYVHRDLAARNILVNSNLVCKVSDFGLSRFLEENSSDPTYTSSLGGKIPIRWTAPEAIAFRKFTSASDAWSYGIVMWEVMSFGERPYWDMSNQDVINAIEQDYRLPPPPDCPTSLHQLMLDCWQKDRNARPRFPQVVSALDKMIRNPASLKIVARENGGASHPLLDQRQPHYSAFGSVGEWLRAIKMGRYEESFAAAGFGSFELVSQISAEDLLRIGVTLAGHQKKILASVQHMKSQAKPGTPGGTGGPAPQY
To be noted: at 1 µM.

In test [7] the target is T4, Ephrin type-B receptor 4 (Homo sapiens). To be noted: at 10 µM.
In test [8] the target is Receptor tyrosine-protein kinase erbB-4 (Homo sapiens) (UniProt Q15303). To be noted: at 1 µM.
Sequence of Receptor tyrosine-protein kinase erbB-4 (Homo sapiens) (Q15303 whole entry): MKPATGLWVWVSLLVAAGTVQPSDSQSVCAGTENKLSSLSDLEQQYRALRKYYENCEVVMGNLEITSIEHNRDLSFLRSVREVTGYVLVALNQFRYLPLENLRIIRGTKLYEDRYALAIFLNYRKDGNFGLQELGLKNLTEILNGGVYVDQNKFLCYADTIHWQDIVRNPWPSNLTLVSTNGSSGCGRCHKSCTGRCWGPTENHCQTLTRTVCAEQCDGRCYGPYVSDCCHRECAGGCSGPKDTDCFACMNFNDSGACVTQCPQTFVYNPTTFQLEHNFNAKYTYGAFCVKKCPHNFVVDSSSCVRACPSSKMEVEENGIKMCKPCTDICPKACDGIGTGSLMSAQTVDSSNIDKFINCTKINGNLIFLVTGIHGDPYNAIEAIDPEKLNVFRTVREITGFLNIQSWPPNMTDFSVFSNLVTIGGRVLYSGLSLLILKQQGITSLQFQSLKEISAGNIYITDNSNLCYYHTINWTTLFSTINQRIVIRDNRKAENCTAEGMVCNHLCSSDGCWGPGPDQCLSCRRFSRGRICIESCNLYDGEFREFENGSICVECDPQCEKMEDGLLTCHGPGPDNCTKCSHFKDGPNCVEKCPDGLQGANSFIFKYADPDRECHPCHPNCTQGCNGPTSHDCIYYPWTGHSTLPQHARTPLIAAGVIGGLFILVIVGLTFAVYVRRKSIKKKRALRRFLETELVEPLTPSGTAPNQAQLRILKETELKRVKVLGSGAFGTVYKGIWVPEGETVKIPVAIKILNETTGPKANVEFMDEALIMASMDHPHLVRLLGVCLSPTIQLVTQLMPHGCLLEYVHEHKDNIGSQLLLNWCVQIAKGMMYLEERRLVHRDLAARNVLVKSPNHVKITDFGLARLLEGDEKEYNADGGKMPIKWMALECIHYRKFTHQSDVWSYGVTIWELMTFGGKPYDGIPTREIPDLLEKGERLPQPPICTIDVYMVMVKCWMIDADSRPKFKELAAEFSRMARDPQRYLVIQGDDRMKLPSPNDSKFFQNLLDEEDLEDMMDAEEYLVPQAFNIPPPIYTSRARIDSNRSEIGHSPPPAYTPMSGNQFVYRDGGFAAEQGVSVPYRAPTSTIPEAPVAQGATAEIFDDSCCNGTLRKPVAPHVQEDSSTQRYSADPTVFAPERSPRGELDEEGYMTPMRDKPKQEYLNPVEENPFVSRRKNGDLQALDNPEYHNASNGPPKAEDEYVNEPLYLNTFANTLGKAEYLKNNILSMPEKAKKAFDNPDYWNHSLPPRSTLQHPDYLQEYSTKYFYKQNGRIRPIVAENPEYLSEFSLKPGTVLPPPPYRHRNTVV
Test [9] shares this target. To be noted: at 10 µM.
Test [10] concerns the target Focal adhesion kinase 1 (Homo sapiens) (UniProt Q05397). To be noted: at 1 µM.

One may read the residual activity as the signal under treatment as a percentage of the control signal.

Sequence of Focal adhesion kinase 1 (Homo sapiens) (Q05397 2-1052 limits assumed): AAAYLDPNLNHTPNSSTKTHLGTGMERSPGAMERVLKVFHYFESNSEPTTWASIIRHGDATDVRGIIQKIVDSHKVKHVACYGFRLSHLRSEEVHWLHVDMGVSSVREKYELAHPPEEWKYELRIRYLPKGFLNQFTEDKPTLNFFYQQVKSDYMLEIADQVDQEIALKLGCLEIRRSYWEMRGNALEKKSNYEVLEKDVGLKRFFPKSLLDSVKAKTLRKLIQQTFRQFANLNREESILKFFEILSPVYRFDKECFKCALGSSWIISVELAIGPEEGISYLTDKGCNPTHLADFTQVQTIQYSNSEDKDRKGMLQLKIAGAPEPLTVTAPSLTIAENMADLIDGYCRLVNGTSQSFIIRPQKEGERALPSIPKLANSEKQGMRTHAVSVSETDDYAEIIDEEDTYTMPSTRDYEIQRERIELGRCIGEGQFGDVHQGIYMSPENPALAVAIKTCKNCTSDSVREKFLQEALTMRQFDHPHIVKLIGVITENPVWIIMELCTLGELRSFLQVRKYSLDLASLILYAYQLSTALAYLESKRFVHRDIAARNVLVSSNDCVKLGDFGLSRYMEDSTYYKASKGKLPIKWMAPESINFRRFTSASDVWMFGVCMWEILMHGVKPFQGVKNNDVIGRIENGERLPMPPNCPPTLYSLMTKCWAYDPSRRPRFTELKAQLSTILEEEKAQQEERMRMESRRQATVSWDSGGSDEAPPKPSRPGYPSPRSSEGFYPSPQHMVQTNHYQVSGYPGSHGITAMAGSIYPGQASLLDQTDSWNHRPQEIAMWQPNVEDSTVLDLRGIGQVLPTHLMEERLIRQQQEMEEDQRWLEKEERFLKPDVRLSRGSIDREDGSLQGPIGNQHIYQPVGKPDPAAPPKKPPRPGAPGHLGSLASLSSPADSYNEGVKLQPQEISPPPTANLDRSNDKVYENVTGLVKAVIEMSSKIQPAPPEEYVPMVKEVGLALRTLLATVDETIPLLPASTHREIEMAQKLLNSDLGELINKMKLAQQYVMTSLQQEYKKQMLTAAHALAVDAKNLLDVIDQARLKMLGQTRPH

In the case of `O=c1cc(-c2cccc3c2Sc2ccccc2S3)oc(N2CCOCC2)c1`, the residual activity was 92% in test [1]; 112% in [2]; 126% in test [3]; 119% (inactive) in [4]; 121% in test [5]; 113% in test [6]. Besides, the residual activity amounted to 118% in [7], 105% in test [8], 92% in test [9] and 109% in [10].
